Bioassay records (PubChem BioAssay)
This is a sample that favours compounds with a hit; in the whole collection about 3.7% have one here.
TIM10 inh: growth inhibitors of isogenic TIM10 control yeast, primary screen, counter-screen for tim10-1 yeast inhibitor project, luminescence, uHTS. S. cerevisiae TIM10 strain growth, BacTiter-Glo luminescence, 24 h. hit rate 1.4% among 330,000. inhibition, % at 10 µM. AID 463195, 2010;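 active = inhibition of 40% or more at the single tested concentration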;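 also: wild-type TIM10 isogenic control strain grown at permissive 25 °C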
PfHsp90 yeast 2: growth inhibition of PfHsp90-expressing yeast, primary screen, antimalarial PfHsp90 inhibitor project, S. cerevisiae, BacTiter-Glo luminescence, single point, set 2. inhibition, % at 9.4 µM. BacTiter-Glo ATP, 48 h; yeast lacking PDR1 and PDR3 efflux regulators. hit rate 0.32% among 310,000;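 active = every replicate shows inhibition above about 80%, whatever the replicate mean, limit read from the data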;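 also: 0% = DMSO neutral controls and 100% = 20 µM radicicol positive controls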
tim23-1 inh: growth inhibitors of tim23-1 mutant yeast, primary screen, luminescence, uHTS; S. cerevisiae tim23-1 growth, BacTiter-Glo luminescence, 24 h; inhibition, % at 20 µM; hit rate 1.3% among 330,000;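 active = growth inhibition of the mutant yeast at or above 50%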;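 also: temperature-sensitive mutant grown at 25 °C; plate controls were DMSO-treated mutant yeast for no effect and medium wells lacking yeast for full effect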
tim10-1 inh: growth inhibitors of tim10-1 mutant yeast, primary screen, luminescence, uHTS; S. cerevisiae tim10-1 ts strain growth, BacTiter-Glo, 24 h; inhibition, % at 20 µM; hit rate 2.2% among 330,000; AID 463190, 2010;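 active = inhibition of at least 40%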;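 also: mutant grown at 25 °C; 0% = DMSO wells with yeast and 100% = wells holding no yeast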
NALP3 yeast inh: NALP3 inflammasome inhibitors in reconstituted yeast, primary screen, luminescence, uHTS; inhibition, % at 10 µM; AID 2825, 2010; hit rate 0.39% among 330,000; Yeast reconstituted NLRP3/ASC/caspase-1, beta-gal luminescence, 24 h;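 active = inhibition of 50% or more; inactive = inhibition below 50%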;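 also: plate controls were induced DMSO wells for no effect and uninduced yeast grown without galactose for full effect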
tim10-1 conf: growth inhibitors of tim10-1 mutant yeast, confirmation, single concentration, luminescence, S. cerevisiae. shares compounds with tim10-1 inh. S. cerevisiae tim10-1 ts strain growth, BacTiter-Glo, 24 h. inhibition, % at 20 µM. hit rate 56% among 7,400. AID 463213, 2010;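 active = inhibition of yeast growth at or above a set limit in either of two repeat tests at 20 µM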;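 also: tim10-1 mutant grown at permissive 25 °C to find synthetic lethal compounds; 0% = DMSO yeast wells and 100% = medium wells without yeast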
tim10 confirm: growth inhibitors of wild-type TIM10 yeast, confirmation, counter-screen for tim10-1 synthetic lethality project, single concentration, luminescence, S. cerevisiae; AID 463215, 2010; hit rate 63% among 4,600; inhibition, % at 10 µM; shares compounds with TIM10 inh; S. cerevisiae tim10 strain growth, BacTiter-Glo luminescence, 24 h;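 active = inhibition of yeast growth at or above a set limit in either of two replicates at 10 µM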;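 also: this counterscreen used the strain with wild-type TIM10; 0% = yeast with DMSO and 100% = medium wells lacking yeast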
tim23-1 conf: tim23-1 mutant yeast growth inhibitors, confirmation, luminescence, single concentration; shares compounds with tim23-1 inh; S. cerevisiae tim23-1 growth, BacTiter-Glo luminescence, 24 h; inhibition, % at 20 µM; hit rate 83% among 4,400;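 active = inhibition above about 39% in either of two replicate wells at 20 µM, limit read from the data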;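 also: temperature-sensitive tim23-1 mutant grown at 25 °C; 0% = DMSO wells with yeast and 100% = medium wells without yeast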
* = called active by the depositor; ? = inconclusive; · = not tested or not shown.

SMILES	TIM10 inh	PfHsp90 yeast 2	tim23-1 inh	tim10-1 inh	NALP3 yeast inh	tim10-1 conf	tim10 confirm	tim23-1 conf
O=C(O)CCCCCNC(=O)CSc1nnc(-c2ccco2)n1-c1ccccc1	-12	19	-7	4	6	·	·	·
CN(Cc1ccccc1)c1nc(CN2CCOCC2)nc2scc(-c3ccccc3)c12	55*	2	65*	47*	-7	42*	40*	61*
CN1CCN(C(c2ccc(Cl)cc2)c2cc(Cl)c3cccnc3c2O)CC1 (stereo unspecified)	3	106*	59*	40*	40	24	·	71*
CCOC(=O)N1CCc2c(sc(NC(=O)c3ccc(Cl)s3)c2C(N)=O)C1	35	·	66*	43*	27	46*	·	68*
Cc1[nH]n(C(N)=S)c(=O)c1N=Nc1ccc([N+](=O)[O-])cc1Cl	23	-23	58*	45*	39	52*	·	67*
O=C1Nc2ccccc2/C1=C/c1ccc([N+](=O)[O-])cc1	81*	-18	74*	56*	45	62*	81*	59*
N#C/C(=C\c1ccccn1)c1nc2ccccc2s1	78*	-6	65*	83*	26	87*	82*	34
Cc1cc(Cl)c(S(=O)(=O)Nc2ccon2)cc1OCC(=O)NC1CCCCC1	8	11	-5	0	-6	·	·	·
CC[C@@H]1CC=C[C@H]2[C@H]1C(=O)N(Cc1ccccc1)[C@H]2c1cc(C)ccc1F	50*	·	51*	55*	8	35*	38*	54*
NNc1nc2c(-c3ccc(F)cc3)nnn2c2ccccc12	74*	-16	26	46*	9	56*	73*	·
O=C(Nc1cccc(C(F)(F)F)c1)c1cnc2n(c1=O)CCS2	4	8	1	12	34	·	·	·
NC(=O)C1CCCN(C(=O)c2ccc(Cl)c(S(=O)(=O)N3CCc4ccccc43)c2)C1 (stereo unspecified)	15	7	6	21	15	·	·	·
CC(=NNC(=S)SCc1ccccc1)c1ccccn1	·	22	·	·	·	·	·	·
Cc1cc(C)c(S(=O)(=O)/N=C2\C=C(Nc3ccc(C(=O)O)cc3)C(=O)c3ccccc32)c(C)c1	24	-8	60*	43*	28	35*	·	63*
COc1ccc(NC(=O)c2ccc(OC(=S)N(C)c3ccc(OC)cc3)cc2)cc1	-4	-5	10	13	13	·	·	·
O=C(COc1ccc(Br)cc1)N1CCNC1=O	-10	-6	10	0	2	·	·	·
O=C(/C=C/c1ccccc1)/C=C/c1ccccc1	53*	16	59*	48*	27	49*	-29	67*
Cc1cc(Cl)ccc1N=c1ssnc1Cl	40	?	59*	52*	16	55*	·	77*
COc1ccc(N2CCN(Cc3nnnn3C3CCCCC3)CC2)cc1	-5	-2	20	18	4	·	·	·
CCCC(=O)N(CCN1CCOCC1)c1nc2c(OC)ccc(C)c2s1	3	-21	1	10	17	·	·	·
N/C(Cc1ccccc1)=N\OC(=O)c1cccc2ccccc12	85*	-8	68*	77*	-5	57*	91*	50*
N/C(=N\OC(=O)/C=C/c1ccccc1)c1ccccc1	45*	-18	77*	43*	3	53*	63*	73*
